From PubChem BioAssay (Tox21)
Values without a mark were called inactive. Inconclusive results are not listed. A call without a number means that no potency is given here. The source made the active and inactive calls. Unless noted, the call rests on the fitted dose curve; in most records, active means well fitted curve in the direction sought with a large enough effect in the repeat runs; inconclusive means weak or mixed curves; inactive means no such curve, though single readings can be large; an effect the other way counts as inactive or inconclusive.

Assays:
[1] = A CellTox Green Cytotoxicity Assay to monitor cytotoxicity in HepG2 cells - 8 hour (AID 1224890); further: nearly all actives have a fitted effect of over 45% in size
Procedure, shortened: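 Cells and non-lytic dye reagent are dispensed together (600 HepG2 cells/well) and incubated 5 h before DMSO compound transfer. Kinetic fluorescence is then recorded in the same wells during 40 h at 37 C.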

[2] = qHTS assay to identify small molecule antagonists of the estrogen receptor alpha (ER-alpha) signaling pathway using the BG1 cell line in the presence of 0.1 nM 17-beta-estradiol - cell viability counter screen (AID 1259241); further: nearly all actives have a fitted effect of over 40% in size
Procedure, shortened: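 Estradiol-stimulated (0.1 nM) VM7Luc4E2 cells exposed to compounds 22 hr; viability measured by fluorescence of cleaved CellTiter-Fluor substrate after 30 min.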

[3] = qHTS assay to identify small molecule antagonists of the androgen receptor (AR) signaling pathway using the MDA cell line in the presence of 0.5 nM R1881 - cell viability counter screen (AID 1259242); further: nearly all actives have a fitted effect of over 45% in size
Procedure, shortened: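 Steps: plate MDA-kb2 cells, rest 5 hr at 37C without CO2; pin in compounds in DMSO; add R1881 to 0.5 nM final; incubate 16 hr; add CellTiter-Fluor, 30 min; read fluorescence.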

[4] = target: Estrogen receptor (Homo sapiens) (UniProt P03372); experiment: qHTS assay to identify small molecule antagonists of the estrogen receptor alpha (ER-alpha) signaling pathway using the BG1 cell line in the presence of 0.1 nM 17-beta-estradiol (AID 1259244); further: nearly all actives have a fitted effect of over 50% in size
Procedure, shortened: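 Antagonist mode: compounds in DMSO are pinned onto VM7Luc4E2 reporter cells, 0.1 nM final 17beta-estradiol is added, and after 22 h at 37C luciferase luminescence is measured with ONE-Glo.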

[5] = qHTS assay to identify small molecule HDAC inhibitors (AID 1259364); further: potency means the concentration at half of the fitted maximal effect;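 further: wild-type HCT-116 cells with endogenous class I/II HDAC activity; nearly all actives have a fitted effect of over 45% in size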
Procedure, shortened: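 Cells (HCT-116, wild type) are seeded at 1,500 per well, incubated overnight, treated with compound in DMSO for 2 hr, then developed with HDAC-Glo I/II reagent for 30 min at room temperature.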

[6] = qHTS assay to identify small molecule HDAC inhibitors - cell viability counter screen (AID 1259365); further: series mostly up to about 92 µM; nearly all actives have a fitted effect of over 50% in size
Procedure, shortened: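 After overnight seeding at 1,500 cells per well, wild-type HCT-116 cultures took up compounds in DMSO for 2hr at 37 C. Viable cell content came from luminescence with CellTiter-Glo.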

[7] = qHTS assay to identify small molecule agonists of the sonic hedgehog signaling (Shh) pathway - cell viability counter screen (AID 1259366); further: nearly all actives have a fitted effect of over 50% in size
Procedure, shortened: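 Same-well cytotoxicity read. Gli1-Luc reporter 3T3 cells; compounds 24hr, 37C/5% CO2; CellTiter-Fluor fluorescence.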

[8] = qHTS assay to identify small molecule antagonists of the sonic hedgehog signaling (Shh) pathway - cell viability counter screen (AID 1259367); further: nearly all actives have a fitted effect of over 55% in size
Procedure, shortened: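 Viability was read by CellTiter-Fluor fluorescence in the same wells, reagent added 23 hr into compound treatment and incubated 1 hr at 37C. The 3T3 Gli1-Luc reporter cells (2,000/well) received conditioned medium after compound and ran 24 hr.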

[9] = qHTS assay to identify small molecule agonists of the sonic hedgehog signaling (Shh) pathway (AID 1259368; calls by dose curve;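 further: NIH/3T3-derived 3T3Gli1-Luc cells carrying a stable Gli1-driven firefly luciferase reporter; series mostly up to about 92 µM; nearly all actives have a fitted effect of over 15% in size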)
Procedure, shortened: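 Cells of a mouse NIH/3T3 clone stably expressing luciferase under the Gli1 transcriptional response element are exposed to test chemicals for 24 hr at 37 C. Pathway activation is detected as a rise in luminescence.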

[10] = qHTS assay to identify small molecule antagonists of the sonic hedgehog signaling (Shh) pathway (AID 1259369; calls by dose curve; further: nearly all actives have a fitted effect of over 45% in size; further: potency means the concentration at half of the fitted maximal effect)
Procedure, shortened: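 Cells are plated and held 4hr at 37 C, compounds (DMSO) are pinned in, conditioned medium is added to stimulate the pathway, and after 24hr luciferase reagent is added for 30min before luminescence is read.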

[11] = target: Estrogen receptor beta (Homo sapiens) (UniProt Q92731); experiment: qHTS assay to identify small molecule agonists of the estrogen receptor beta (ER-beta) signaling pathway (AID 1259377; active means well fitted activation curve with a large enough effect in the signal ratio in the repeat runs, not every such curve was filed as active; the % refers to the signal ratio)
Procedure, shortened: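 Read-out: beta-lactamase FRET fluorescence. Cell line: ER-beta-UAS-bla HEK293T in 2% charcoal-stripped FBS. Exposure: 16 hr at 37C. Substrate step: 2 h at room temperature.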

[12] = qHTS assay to identify small molecule agonists of the androgen receptor (AR) signaling pathway in the presence of an antagonist - cell viability counter screen (AID 1259379);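 further: MDA-kb2 human breast cancer cells carrying an MMTV luciferase reporter; series mostly up to about 92 µM; nearly all actives have a fitted effect of over 25% in size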
Procedure, shortened: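 Cytotoxicity is assessed by CellTiter-Fluor in MDA-kb2 cells carrying an MMTV-driven luciferase reporter. Cells receive 3.0uM nilutamide plus compounds at 15 concentrations and incubate 16 hr at 37C without CO2 before fluorescence reading.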

[13] = qHTS assay to identify small molecule agonists of the estrogen receptor beta (ER-beta) signaling pathway - cell viability counter screen (AID 1259380); further: nearly all actives have a fitted effect of over 30% in size
Procedure, shortened: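 Cytotoxicity is measured in parallel with the reporter screen: after 16 hr compound exposure at 37C and a 2 hr LiveBLAzer step, CellTiter-Glo is added to the same ER-beta-UAS-bla HEK293T wells and luminescence read after 30 min.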

[14] = qHTS assay to identify small molecule antagonists of the estrogen receptor beta (ER-beta) signaling pathway - cell viability counter screen (AID 1259382);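 further: HEK293T cells carrying ER-beta-UAS-bla reporter stimulated with estradiol; series mostly up to about 92 µM; nearly all actives have a fitted effect of over 55% in size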
Procedure, shortened: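 Cytotoxicity counter screen multiplexed with the beta-lactamase antagonist assay: GripTite HEK293T ER-beta-bla cells were treated 16 hr with test chemicals in the presence of 1nM 17-beta-estradiol, and viability was measured by CellTiter-Glo.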

[15] = target: Estrogen receptor (Homo sapiens) (UniProt P03372); experiment: qHTS assay to identify small molecule agonists of the estrogen receptor alpha (ER-alpha) signaling pathway in the presence of an antagonist (AID 1259383; calls by dose curve; further: top concentration of the series differs between compounds; nearly all actives have a fitted effect of over 15% in size)
Procedure, shortened: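 Agonist-mode confirmation in the presence of the ER antagonist ICI-182,780 at 10.0nM final. Breast-derived VM7Luc4E2 reporter cells were exposed to compounds for 22hr, and ERE-driven luciferase was quantified by luminescence.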

[16] = qHTS assay to identify small molecule agonists or antagonists of the thyroid stimulating hormone receptor (TSHR) signaling pathway - wild type cell line counter screen (AID 1259384; calls by dose curve)
Procedure, shortened: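 Counter screen in untransfected Hek293: compounds (15-point titration, triplicate) plus phosphodiesterase inhibitor Ro20-1724 added after 18 h plating; 30 min RT. Intracellular cAMP via competitive d2/cryptate immunoassay, 1 h incubation.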

[17] = target: Estrogen receptor beta (Homo sapiens) (UniProt Q92731); experiment: qHTS assay to identify small molecule antagonists of the estrogen receptor beta (ER-beta) signaling pathway (AID 1259378; active means well fitted inhibition curve with a large enough effect in the signal ratio in the repeat runs, not every such curve was filed as active; the % refers to the signal ratio)
Procedure, shortened: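 Antagonist mode: compounds added to beta-lactamase reporter HEK293T ER-beta-UAS cells stimulated with E2 (1nM final), 16 hr at 37C. LiveBLAzer B/G FRET substrate, 2 hours room temperature, fluorescence read-out.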

Chain of Estrogen receptor (Homo sapiens) (P03372 whole entry, looked up): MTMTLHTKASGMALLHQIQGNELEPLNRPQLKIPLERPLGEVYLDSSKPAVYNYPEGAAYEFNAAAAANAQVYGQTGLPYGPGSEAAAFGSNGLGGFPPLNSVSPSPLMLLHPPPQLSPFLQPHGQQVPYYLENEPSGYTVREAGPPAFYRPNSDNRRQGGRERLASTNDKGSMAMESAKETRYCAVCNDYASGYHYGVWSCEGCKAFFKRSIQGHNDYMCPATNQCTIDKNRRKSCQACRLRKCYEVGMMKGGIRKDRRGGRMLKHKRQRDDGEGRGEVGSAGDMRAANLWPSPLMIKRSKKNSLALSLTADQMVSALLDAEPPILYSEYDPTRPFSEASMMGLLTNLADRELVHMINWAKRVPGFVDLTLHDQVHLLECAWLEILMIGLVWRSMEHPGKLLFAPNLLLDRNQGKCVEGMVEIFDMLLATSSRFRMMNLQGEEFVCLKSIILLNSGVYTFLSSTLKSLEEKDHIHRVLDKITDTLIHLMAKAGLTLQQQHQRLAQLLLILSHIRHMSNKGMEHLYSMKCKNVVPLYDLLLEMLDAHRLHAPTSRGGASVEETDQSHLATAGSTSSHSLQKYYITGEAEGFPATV
Chain of Estrogen receptor beta (Homo sapiens) (Q92731 whole entry, looked up): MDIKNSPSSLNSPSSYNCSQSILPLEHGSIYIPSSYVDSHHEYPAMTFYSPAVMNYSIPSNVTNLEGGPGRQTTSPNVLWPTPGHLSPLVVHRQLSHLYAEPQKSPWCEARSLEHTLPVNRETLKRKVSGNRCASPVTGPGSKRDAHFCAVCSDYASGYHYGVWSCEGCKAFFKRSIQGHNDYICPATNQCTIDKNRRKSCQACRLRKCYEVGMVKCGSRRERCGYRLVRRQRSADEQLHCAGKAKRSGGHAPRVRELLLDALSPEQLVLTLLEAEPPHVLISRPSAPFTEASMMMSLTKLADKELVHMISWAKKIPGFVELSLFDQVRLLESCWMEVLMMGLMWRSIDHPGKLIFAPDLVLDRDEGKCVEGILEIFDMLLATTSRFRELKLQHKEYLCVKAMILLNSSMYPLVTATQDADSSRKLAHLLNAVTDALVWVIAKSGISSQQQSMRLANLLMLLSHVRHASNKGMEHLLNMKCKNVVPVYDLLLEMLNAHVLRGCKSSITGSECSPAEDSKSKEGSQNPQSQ

Structure (SMILES) | Potency [1] | Potency [2] | Potency [3] | Potency [4] | Potency [5] | Potency [6] | Potency [7] | Potency [8] | Potency [9] | Potency [10] | Potency [11] | Potency [12] | Potency [13] | Potency [14] | Potency [15] | Potency [16] | Potency [17]
CCSC(=O)N(CC)CC | inactive | inactive | inactive | inactive | inactive | inactive | inactive | inactive | inactive | inactive | inactive | inactive | inactive | inactive | inactive | inactive | –
O=C(/C=C/c1ccc([N+](=O)[O-])cc1)c1ccccc1 | inactive | inactive | inactive | inactive | 8.65 µM (active) | inactive | inactive | inactive | inactive | – | – | – | – | inactive | inactive | inactive | –
C=CCOC(=O)COCCC(C)C | inactive | inactive | inactive | inactive | inactive | inactive | inactive | inactive | inactive | inactive | inactive | inactive | inactive | inactive | inactive | inactive | inactive
CC12CC3CC(C)(C1)CC(N)(C3)C2 | inactive | inactive | inactive | inactive | inactive | inactive | – | inactive | inactive | 16.8 µM (active) | inactive | inactive | inactive | inactive | inactive | inactive | inactive
CC(C)OC(=O)c1ccccc1C(=O)OC(C)C | inactive | inactive | inactive | inactive | inactive | inactive | inactive | inactive | inactive | inactive | – | inactive | inactive | inactive | inactive | inactive | –
NC(=O)c1ccccc1[N+](=O)[O-] | inactive | inactive | inactive | inactive | inactive | inactive | inactive | inactive | inactive | inactive | – | inactive | inactive | inactive | inactive | inactive | inactive
C1CCCCC1 | inactive | inactive | inactive | – | inactive | inactive | inactive | inactive | inactive | inactive | – | inactive | inactive | inactive | – | inactive | inactive
CCCCOC(=O)CCCCC(=O)OCCCC | inactive | inactive | inactive | – | inactive | inactive | inactive | inactive | inactive | inactive | inactive | inactive | inactive | inactive | – | inactive | inactive
